Screens from PubChem.
D3 ag: agonists of human D3 dopamine receptor; 410,000 tested, 0.58% active; max activation, %; D3R DiscoveRx beta-arrestin cells, luminescence, 90 min; in the data active means max activation above about 30%
Target sequence (P35462 whole entry, looked up): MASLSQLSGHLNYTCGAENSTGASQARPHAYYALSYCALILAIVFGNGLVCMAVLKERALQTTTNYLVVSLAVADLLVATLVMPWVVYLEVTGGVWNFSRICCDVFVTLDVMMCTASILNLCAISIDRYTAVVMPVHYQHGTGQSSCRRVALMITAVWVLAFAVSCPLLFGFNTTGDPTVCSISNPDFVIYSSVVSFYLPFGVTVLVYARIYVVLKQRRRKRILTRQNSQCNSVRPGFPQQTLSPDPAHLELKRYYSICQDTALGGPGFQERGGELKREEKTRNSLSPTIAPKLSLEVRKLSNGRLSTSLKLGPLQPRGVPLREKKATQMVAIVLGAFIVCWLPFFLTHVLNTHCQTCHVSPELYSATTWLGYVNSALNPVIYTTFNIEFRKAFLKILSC
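Agonist-mode cell screen: cells plated at 1500/well and incubated overnight at 37 °C, then exposed to library compounds for 90 min at 37 °C. Detection reagent was added for 30–60 min at room temperature, and luminescence was read.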
ERG-DNA inh: ERG Ets/DNA interaction inhibition; P11308; fluorescence polarization, His-ERG Ets domain / labelled DNA; Potency, µM (doses to about 76.9 µM), most hits filed as inhibitors; 370,000 tested, 0.028% active; AID 624246; active means well fitted inhibition curve with a large enough effect in the polarisation, with a control signal flat; inconclusive means small, poorly fitted or top-dose-only effect, or effect the other way, or a change in a side signal; inactive means no such curve, though single readings can be large or run the other way; the % refers to the polarisation;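 further: polarization taken with two DNA probes labelled with fluorescein and Texas red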
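His-tagged ERG Ets domain (1 uM in the protein solution; 300mM KCl, 50mM Tris-HCl, 1mM EDTA, 1mM DTT, pH 7.5) received compound, then a probe mix of 5 nM fluorescein-DNA and 100nM Texas-615-DNA. Fluorescence polarization was read for both dyes.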
D3 antag: blocks the human D3 dopamine receptor. 360,000 tested, 2.5% active. max response, negative = inhibition, %. AID 652054. D3R cells, DiscoveRx beta-arrestin luminescence, antagonist mode; hits give low values. P35462; in the data active means max response below about -50%; inconclusive means no clear call, values can overlap the other calls
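Cells expressing the human receptor were seeded at 1500 cells/well, incubated overnight at 37 degrees C in 5% CO2, then exposed to library compounds with dopamine controls for 90 minutes at 37 degrees C before luminescent detection.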
D1 antagonist: human D1 dopamine receptor antagonism | P21728 | HEK293 TREx D1 cells, calcium flux, dopamine EC80; hits give low values | activity change, negative = inhibition, % at 10 µM | 360,000 tested, 3.2% active; in the data active means activity change below about -30%
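Cells carrying a force-coupled, tetracycline-inducible human D1 receptor report calcium flux. Each well gets a 10 s baseline, compound with 180 s monitoring, then an EC80 dopamine stimulus with a second 180 s kinetic read.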
D1 agonist: agonists of human D1 dopamine receptor; activation, % at 2 µM; HEK293 T-REx D1 cells, calcium flux, agonist mode; AID 504660; 360,000 tested, 1% active; in the data active means activation above about 30%
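Agonism was scored from calcium flux recorded over 180 s (1 read/s) after pintool compound addition, following a 10-cycle baseline. Cells were inducible force-coupled HEK293 TREx D1, plated overnight at 30 C and loaded with no-wash calcium dye.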
D1 PAM: enhances dopamine response at the human D1 receptor; potentiation, % at 10 µM; 360,000 tested, 0.036% active; HEK293 TREx D1 cells, calcium flux, dopamine EC20 potentiation; AID 504651; in the data active means potentiation above about 30%
Each line names hits and unclear results; the compound was inactive in the other large screens. Compounds with a hit are over-represented: about 6.1% of the library has one in this group of screens.

COc1ccc(CN2CCN(Cc3cccc(OC)c3)C(CCO)C2)cc1 (stereo not given)	none
COc1ccc(OC)c(Nc2cc(C(=O)NCc3ccccc3)c3ccccc3n2)c1	D1 antagonist -80 (no result: D3 antag)
CC(=O)c1cccc(NC(=O)c2ccc(CN3CCc4ccccc4C3)cc2)c1	D3 antag -88.7
CCC1CCCCN1Cc1cn2c(-c3ccc(Br)cc3)nnc2s1 (stereo not given)	D1 antagonist -32 (no result: D3 antag)
COc1ccc(-n2nc(C(=O)NCC(=O)NCC3COc4ccccc4O3)c3ccccc3c2=O)cc1OC (stereo not given)	none
Cn1nnnc1SCCNCc1ccc(OCc2ccccc2Cl)cc1	D1 agonist 97.7 (no result: D3 antag)
Cc1cc(C=C(C#N)C#N)c(C)n1-c1ccccc1	none
Cc1ccc(S(=O)(=O)N2CCN(CC(=O)Nc3ccnn3C3CCCC3)CC2)cc1	D1 antagonist -37
Cc1nc(-c2cccc(NC(=O)Nc3ccc([N+](=O)[O-])cc3)c2)no1	D1 antagonist -44.9 (no result: D3 antag)
O=C(Nc1ccc(Oc2ccccc2)cc1)c1csc([C@@H]2O[C@H](CO)[C@H](O)[C@H](O)[C@H]2O)n1	D3 antag -92 (no result: ERG-DNA inh, D1 antagonist, D1 agonist, D1 PAM)
CC(=O)OC1COC(OC2C(O)C(C)OC(OC3C(OC4CCC5(C)C(CCC6(C)C5CC=C5C7CC(C)(C)CCC7(C(=O)O)CCC56C)C4(C)CO)OCC(O)C3O)C2O)C(O)C1OC(C)=O (stereo not given)	D1 agonist 323 (no result: D3 ag, ERG-DNA inh, D3 antag)
COC(=O)c1cc(Br)c(=O)n(Cc2ccco2)c1	D3 antag -52
CCc1ccc(NC(=S)Nc2ccc3cn[nH]c3c2)cc1	none
N=c1c(S(=O)(=O)c2ccc(Cl)cc2)cc2c(=O)n3ccccc3nc2n1Cc1cccnc1	none
COC(=O)c1ccc(CNC(=O)CNc2cc(C(F)(F)F)ccc2N2CCOCC2)cc1	D3 antag -56.6
Cc1ccc(C(=O)Nc2ccc(N3CCN(S(C)(=O)=O)CC3)cc2)cc1C	none
CN(C)CCOCCSc1ccc(Cl)cc1	D3 antag -86
CC(=O)c1ccc(NC(=O)C2(c3ccccc3)CC2(Cl)Cl)cc1 (stereo not given)	D1 agonist 38
O=C(NC(c1ccccc1)c1ccc2ccccc2n1)C1CCN(Cc2ccc(Oc3ccccc3)cc2)CC1 (stereo not given)	D3 antag inconclusive (no result: ERG-DNA inh, D1 antagonist, D1 agonist, D1 PAM)
CCCCCn1c(NCc2ccc(OC)cc2)nc2ccccc21	none (no result: D3 antag)
Cc1ccc(NC(=O)CC(NCCN2CCOCC2)C(=O)O)cc1Cl (stereo not given)	none
CCC(=O)Nc1c(-c2ccccc2Cl)c(=O)c2ccccc2n1CC	none
Cc1onc(-c2ccccc2)c1C(=O)OCC(=O)Nc1ccc(Cl)cc1	none
ClCc1nnc(-c2cc3c(s2)CCCC3)o1	none
O=C1Nc2ccccc2C1=Nc1cccc([N+](=O)[O-])c1	none
CC(NC(=O)C1CCN(C(=O)N2CCOc3ccccc32)CC1)c1ccccc1 (stereo not given)	none (no result: D3 antag)
COC(=O)C(Cc1c[nH]c2ccccc12)NC(=O)c1cncc(Br)c1 (stereo not given)	none
OCCC1CN(Cc2ccc(F)cc2Cl)CCN1CCc1ccccc1 (stereo not given)	D3 antag -99
c1ccc(-c2ccccc2OCCCN2CCCCCC2)cc1	D3 antag inconclusive, D1 antagonist -43.5
Cc1ccc(NC(=O)C[n+]2cc(-c3ccccc3)n3c2CCC3)cc1	D3 antag -111
Fc1ccccc1N1CCN(c2ncnc3[nH]ncc23)CC1	none
O=C(CCn1c(=O)[nH]c2ccccc2c1=O)N1CCN(c2ccc(Cl)cc2)CC1	D1 antagonist -32
COc1ccc(NC(=O)C2C3C=CC(C3)C2C(=O)NCc2ccco2)c(OC)c1 (stereo not given)	D3 antag -56
O=C(CN1CCN(S(=O)(=O)c2ccccc2F)CC1)Nc1ccnn1C1CCCC1	D1 antagonist -40
O=C(c1cc(-c2ccccc2O)on1)N1CCc2ccccc2C1	D1 antagonist -32
Cc1ccc(NC(=O)C2CCN(S(=O)(=O)c3ccc4c(c3)OCCCO4)CC2)nc1	D1 antagonist -33.0
CC(C)(C)CN1C(N)=NC[C@@H]1Cc1ccc(O)cc1	D1 antagonist -45
COc1ccc(N(CC(=O)NCc2ccco2)S(C)(=O)=O)cc1OC	none
CN(CCc1ccccn1)Cc1ccc(Cl)c(Cl)c1	D3 antag -51.3
CN(CC(=O)Nc1ccccc1C(F)(F)F)C(=O)COc1ncnc2sccc12	none
Cn1c(C(=O)N2CCCC(C(=O)NCc3cccs3)C2)cc2sccc21 (stereo not given)	D3 antag inconclusive (no result: ERG-DNA inh)
CCCOc1ccc(-c2nnc(-c3ccncc3)o2)cc1	D3 antag -71
O=C(CCCSc1nc2ccccc2c(=O)[nH]1)c1ccccc1	none
Cc1nc(-c2ccccc2)sc1C(=O)CSc1ccc(Cl)cc1	none
O=C1CCCCc2cc(O)c(O)cc21	D3 ag 52 (no result: ERG-DNA inh, D1 antagonist, D1 agonist, D1 PAM)
c1cc2c(cc1CN1CCN(C3CCCCCC3)CC1)OCO2	D3 antag -51
COc1cccc(-c2cnc3c(NC=O)cc(-c4cccc(C(=O)N(C)C)c4)cn23)c1	D3 ag 72 (no result: ERG-DNA inh, D1 antagonist, D1 agonist, D1 PAM)
S=c1[nH]ncn1/N=C/c1ccc(Br)cc1	D3 antag -109
COc1ccc(-c2nc(SCC(=O)NC(C)CCc3ccccc3)n[nH]2)cc1 (stereo not given)	D1 antagonist -33 (no result: D3 antag)
Cc1ccc(C(C)C)c(OCCCN(C)Cc2ccccc2)c1	D3 antag -61.4
O=C(COC(=O)c1ccccc1Cl)Nc1nccs1	D1 agonist 45 (no result: ERG-DNA inh)
CCCCC(=O)N1CCN(c2ccc(OC)cc2[N+](=O)[O-])CC1	none
CCNC(=S)Nc1ccc(Cl)c([N+](=O)[O-])c1	D1 antagonist -39
C=CCn1sc(N)c(C(=O)OCC)c1=S	none
O=c1cc(O)c2sc3nc(-c4ccccc4)cc(C(F)(F)F)c3c2[nH]1	D1 agonist 56.2
CCOC(=O)c1ccc(N2CCN(c3cccc(OC)c3)CC2)c(NC(=O)Nc2ccc(OCC)cc2)c1	none (no result: D3 antag)
CC1(C)C=C(c2ccc(C=O)s2)CC(C)(C)N1C=O	D1 antagonist -31.1
Cc1ccc(NC2=C(Cl)C(=O)c3ccccc3C2=O)cc1	D3 antag inconclusive, D1 antagonist -58.0 (no result: ERG-DNA inh)
CCS(=O)(=O)c1ncc(Cl)c(C(=O)Nc2ccccc2)n1	D1 antagonist -30 (no result: D3 antag)
COC(=O)c1cc(S(=O)(=O)Nc2cccc(S(N)(=O)=O)c2)oc1C	none
COc1ccc(OC)c(S(=O)(=O)Nc2ccc3c(c2)C(=O)OC3)c1	none
Cc1ccc(CCNC(=O)c2ccc3[nH]c(C)c(C)c3c2)cc1	D1 antagonist -44.1 (no result: D3 antag)
CC1(C(=O)CSc2nc3ccccc3[nH]2)CCC(=O)O1 (stereo not given)	none
